Assay outcomes (PubChem BioAssay)
Pf growth 96h = P. falciparum growth inhibition at 96 hour, primary screen for plastid delayed-death inhibitors; P. falciparum luciferase reporter growth, 96 h; Potency, µM (titrated, usually from 28.7 µM), for inactives: top-dose activity change, negative = inhibition, usual class: inhibitors; 320,000 tested, 6.9% active; AID 504834; also: potency is read from the fitted curve at half-maximal effect; % is scaled to controls: 0 for no effect and ±100 for the full control effect
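Two-generation exposure (96 h) targets delayed-death phenotype. Reporter parasites carrying integrated firefly luciferase, in red cells at 2% hematocrit and 0.05% parasitemia final, kept at 37 C, 5% CO2; luminescence loss indicates inhibition.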
CHX counter = affects cycloheximide protein synthesis inhibition readout, counter-screen. 300,000 tested, 12% active. max response, %. cell reporter, cycloheximide protein synthesis inhibition counterscreen; in the data active = max response mostly above about 13%, no sharp cut-off; inactive = mostly below about 14%; also: read at 38.3 µM for the half of the compounds with a filed dose; 0% is about no effect
Shiga inhibitor = inhibitors of Shiga toxin in Vero cells; Vero cells, Shiga toxin protein synthesis inhibition reporter; inhibition, % at 38.7 µM; 290,000 tested, 9.2% active; in the data active = inhibition mostly above about 28%, no sharp cut-off; inactive = mostly below about 43%; also: 0% is about no effect
SARS PLP yeast = inhibitors of SARS-CoV papain-like protease in yeast. S. cerevisiae expressing SARS-CoV PLpro, growth rescue. Potency, µM (series often up to 32.9 µM), inactives show top-dose activity, positive = growth rescue, actives largely listed as activators. 330,000 tested, 0.19% active. AID 485353; calls by dose curve; also: potency is read from the fitted curve at half-maximal effect; 0% is about no effect; nearly all actives have a fitted effect of over 55% in size
Pf growth 48h = inhibits P. falciparum growth in the first generation, 48 h. P. falciparum luciferase growth in erythrocytes, 48 h. Potency, µM (titrated, usually from 28.7 µM), inactives show at the highest dose activity change, negative = inhibition, most hits filed as inhibitors. 310,000 tested, 5.9% active. AID 504832; also: potency is read from the fitted curve at half-maximal effect; % is scaled to controls: 0 for no effect and ±100 for the full control effect
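A one-generation exposure of luciferase-tagged malaria parasites in RPMI 1640/Albumax erythrocyte culture, 37 C and 5% CO2. Inhibition is inferred from decreased luminescence after adding detection reagent.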
AMA1 RON2 block = AMA1-RON2 (P. falciparum) interaction inhibition; AID 720542; AlphaScreen AMA1-biotinylated RON2 peptide binding; Potency, µM (highest dose often 58.2 µM), for the others: at the highest dose activity change, negative = inhibition, most hits filed as inhibitors; 360,000 tested, 0.2% active;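 also: potency is read from the fitted curve at half-maximal effect; 0% = vehicle wells and -100% = peptide control; nearly all actives have a fitted effect of over 45% in size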
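AMA1 (3D7) with his tag at 25 nM final met compounds first, then biotinylated RON2 peptide at 25 nM; detection used donor plus acceptor beads, 10 µg/mL apiece, read by AlphaScreen after 30 min at room temperature.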
Numbers without * were called inactive; [ ] = another dose, or the depositor's remark. Compounds with a hit are over-represented: about 19% of the library has one in this group of screens. Unless noted, calls follow the shape of the dose curve; as a rule, active = well fitted curve in the direction sought with a large enough effect; inconclusive = small, poorly fitted or top-dose-only effect, or another doubt; inactive = no such curve, though single readings can be large; an effect the other way counts as inactive or inconclusive.

Screening O=C(CSc1nnc(CNC(=O)c2c(F)cccc2Cl)o1)c1ccccc1 returned Pf growth 96h 9.3µM*, CHX counter -3, Shiga inhibitor 6, SARS PLP yeast -24%, Pf growth 48h -7% and AMA1 RON2 block 12%.
For O=C(CN1C(=O)NC2(CCCC2)C1=O)NCCN1C(=O)S/C(=C\c2ccccc2F)C1=O the results were Pf growth 96h 4.7µM*, SARS PLP yeast 2%, Pf growth 48h inconclusive and AMA1 RON2 block 10%.
CCOc1ccc2nc(SCCNS(=O)(=O)c3ccccc3)sc2c1 was read as Pf growth 96h 42%, CHX counter 1, Shiga inhibitor -5, SARS PLP yeast 0%, Pf growth 48h -16% and AMA1 RON2 block -19%.
`CCCc1nc2ccc(NC(=O)c3cccs3)cc2c(=O)n1Cc1ccc(Cl)cc1` gave Pf growth 96h 2%, CHX counter 9, Shiga inhibitor 10, SARS PLP yeast 25%, Pf growth 48h 0.47µM* and AMA1 RON2 block -1%.
`CCS(=O)(=O)N1CCC(c2nc(-c3ccc(C)cc3)no2)CC1` gave Pf growth 96h inconclusive, CHX counter 55*, Shiga inhibitor 74*, SARS PLP yeast -2%, Pf growth 48h 78% and AMA1 RON2 block 3%.
Screening CC(=O)Nc1ccc(-c2csc(NNC(=O)c3ccccc3)n2)cc1 returned Pf growth 96h -2%, CHX counter 13, Shiga inhibitor 25, SARS PLP yeast 0%, Pf growth 48h 19% and AMA1 RON2 block 65%.
`CC(O)(c1ccc(F)c(F)c1)c1nc(-c2ccoc2)cs1` (configuration not stated) gave AMA1 RON2 block 4%.
For CC(=O)NCCC(=O)Nc1nc2c(ccc3ccccc32)s1 the results were Pf growth 96h 20%, CHX counter 15*, Shiga inhibitor 20, SARS PLP yeast -6%, Pf growth 48h 30% and AMA1 RON2 block -4%.
Screening O=C(N/N=C/c1ccc(-c2cccc(C(F)(F)F)c2)o1)c1ccccc1O returned Pf growth 96h -15%, CHX counter -2, Shiga inhibitor -10, SARS PLP yeast 17%, Pf growth 48h 8.3µM* and AMA1 RON2 block 15%.
For Nc1ccc(N)cc1 the results were Pf growth 96h inconclusive, CHX counter 35*, Shiga inhibitor 95* and Pf growth 48h inconclusive.
Screening COc1cccc(/C=C2/C(=O)NN(c3ccc(F)cc3)C2=O)c1 returned Pf growth 96h 23%, CHX counter -3, Shiga inhibitor -1, SARS PLP yeast 0%, Pf growth 48h 48% and AMA1 RON2 block -9%.
Screening O=C(Nc1nnc(SCC(=O)N2CCCc3ccccc32)s1)c1ccc2ccccc2c1 returned Pf growth 96h -5%, CHX counter 37*, Shiga inhibitor 58*, SARS PLP yeast 16%, Pf growth 48h 22% and AMA1 RON2 block -8%[2.32 µM].
Cc1oc(=O)c(NC(=O)c2ccccc2)cc1C(N)=O was read as Pf growth 96h inconclusive, CHX counter 3, Shiga inhibitor 18, SARS PLP yeast 0%, Pf growth 48h 0% and AMA1 RON2 block 21%.
NS(=O)(=O)c1ccc(CCNC(=O)c2cccc([N+](=O)[O-])c2)cc1 was read as Pf growth 96h 9%, CHX counter 13, Shiga inhibitor -6, SARS PLP yeast 1%, Pf growth 48h -8% and AMA1 RON2 block 4%.
CCC(C)(C)c1ccc(Oc2cccc(C(=O)O)c2)cc1 was read as Pf growth 96h 83%, CHX counter 39*, Shiga inhibitor 163*, SARS PLP yeast -9%, Pf growth 48h 54% and AMA1 RON2 block 0%.
`Cc1ccccc1Nc1c(F)c(F)c(F)c(F)c1C(=O)O` gave Pf growth 96h inconclusive, CHX counter -2, Shiga inhibitor 4, SARS PLP yeast 0%, Pf growth 48h -3% and AMA1 RON2 block 7%.
CC(=O)c1cc(C#N)c(N2CCOCC2)nc1C was read as Pf growth 96h 17%[5.75 µM], CHX counter -4, Shiga inhibitor -5, SARS PLP yeast 1%, Pf growth 48h 28% and AMA1 RON2 block -1%.
`CCCCCCCC(=O)OCC(O)CO` (configuration not stated) gave Pf growth 96h -11%, CHX counter 4, Shiga inhibitor 18, SARS PLP yeast -1%, Pf growth 48h 8% and AMA1 RON2 block 2%.
CCc1ccc2oc(C(=O)NCc3ccncc3)c(C)c2c1 was read as Pf growth 96h inconclusive, CHX counter 22*, Shiga inhibitor 50*, SARS PLP yeast -27%, Pf growth 48h 25% and AMA1 RON2 block -6%.
For CCOC(=O)C1(Cc2cccc(Cl)c2)CCCN(CCO)C1 (configuration not stated) the results were Pf growth 96h inconclusive, CHX counter -1, Shiga inhibitor -5, SARS PLP yeast -1%, Pf growth 48h inconclusive and AMA1 RON2 block -10%.
Screening Cn1c(-c2ccccc2)cc2c3no[n+]([O-])c3ccc21 returned Pf growth 96h 53%, CHX counter 27*, Shiga inhibitor 68*, SARS PLP yeast -21%, Pf growth 48h 42% and AMA1 RON2 block -13%.
For O=C(CCSC1=NCCCN1)c1ccc(F)cc1 the results were AMA1 RON2 block -5%.
Screening CN1CCN(C(=O)C2=C[C@H](c3ccc4c(c3)OCO4)C[C@H](OCCCCO)O2)CC1 returned AMA1 RON2 block 7%.
`CN(C)Cc1c(-c2ccc(Cl)cc2)nc2ccc(Cl)cn12` gave Pf growth 96h inconclusive, CHX counter -3, Shiga inhibitor -5, SARS PLP yeast 2%, Pf growth 48h -13% and AMA1 RON2 block -26%.
`FC(F)(F)c1cnc(Sc2ncn[nH]2)c(Cl)c1` gave Pf growth 96h 24%, CHX counter -6, Shiga inhibitor -3, SARS PLP yeast -3%, Pf growth 48h -19% and AMA1 RON2 block 0%.
Screening C/C(=N\OCc1ccc(C#N)cc1)c1ccc(S(=O)(=O)N(C)C)cc1 returned Pf growth 96h inconclusive, CHX counter 48*, Shiga inhibitor 80*, SARS PLP yeast 0%, Pf growth 48h -2% and AMA1 RON2 block -7%.
For COc1ccccc1CNC(=O)c1cccc(S(=O)(=O)N2CCN(c3ccc(F)cc3)CC2)c1 the results were Pf growth 96h inconclusive, SARS PLP yeast -12%, Pf growth 48h 10µM* and AMA1 RON2 block -7%.
